# In ChEMBL document CHEMBL1201862, “PubChem BioAssay data set” (2004):
# Potency and affinity values are given separately. These assays gave more results; the selection is not random.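 Values below derive from 48-hour exposures of cells grown in 96-well plates, with endpoints linearly interpolated between the two concentrations bracketing the appropriate inhibition level. Abbreviation: GI50, concentration required for 50% inhibition of growth.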
# System: KM-20L2
# Assay: NCI tumour cell line growth inhibition, 48 h
substance,measurement,value
"CADMIUM DICHLORIDE, CHEMBL1458880",GI50,100 µM
